# Measured values taken from PubChem BioAssay (NCATS).
# Results filed as inconclusive are left out. Active and inactive are the calls of the source. Calls come from the whole dose curve; as a rule, active = well fitted inhibition curve with a large enough effect; inconclusive = small, poorly fitted or top-dose-only effect; inactive = flat fitted curve, though single readings scatter.
# Tested on: CRL-7250
# Assay: Cytotoxic Profiling of Annotated Libraries Using Quantitative High-Throughput Screening (AID 1296008); note: nearly all actives have a fitted effect of over 60% in size
# Conditions: Five cell lines viability, CellTiter-Glo ATP luminescence, 48-72 h; max response: hits give low values
# Method in brief: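 Compounds were pin-transferred onto cells and incubated 48 or 72 hr at 37 degree Celsius, 95% humidity. CellTiter-Glo was added, plates sat 10 min at room temperature, then ATP-coupled luminescence was imaged as the viability read-out.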
# % is set by controls: 0 for no effect and ±100 for the full control effect.
SMILES,max response,outcome
COc1cc2c(c(OC)c1CC=C(C)C)C[C@H](c1ccc(O)cc1O)CO2,-5.34% (inactive),
COC(=O)C[C@H]1C(C)(C)[C@H](OC(=O)C(C)C)[C@@]2(O)C(=O)[C@]1(C)C1CC[C@]3(C)C(CC(=O)O[C@H]3c3ccoc3)[C@]13O[C@@H]32 (some centres undefined),,inactive
CC/C=C\CCO[C@@H]1O[C@H](CO[C@@H]2OC[C@H](O)[C@H](O)[C@H]2O)[C@@H](O)[C@H](O)[C@H]1O,,inactive
CC/C=C\C/C=C\C/C=C\CCCCCCCC(=O)OCC(O)COC1OC(CO)C(O)C(O)C1O (centres undefined),-2.54% (inactive),
